Reference: PubChem BioAssay (NCI)
Compounds without any hit were thinned out: in the full panel of roughly 83,000, 20% have a hit.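 Each cell line was grown in a 96-well plate and treated with one concentration of compound for 48 hours. Values below 10 were considered active.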 Unmarked numbers belong to inactive results. The source made the active and inactive calls.

Key:
Assay in all cases: NCI-60 one-dose screen, 48 h (100 = growth as untreated, 0 = no growth, -100 = all killed)
Details in all cases: 10 µM unless noted
SK-MEL-2 melanoma = tested on: SK-MEL-2 melanoma
EKVX NSCLC = tested on: EKVX NSCLC
UO-31 renal = tested on: UO-31 renal
TK-10 renal = tested on: TK-10 renal
ACHN renal = tested on: ACHN renal
CAKI-1 renal = tested on: CAKI-1 renal
A498 renal = tested on: A498 renal
CCRF-CEM leukemia = tested on: CCRF-CEM leukemia
MOLT-4 leukemia = tested on: MOLT-4 leukemia
SR leukemia = tested on: SR leukemia
RPMI-8226 leukemia = tested on: RPMI-8226 leukemia
OVCAR-8 ovarian = tested on: OVCAR-8 ovarian
SK-OV-3 ovarian = tested on: SK-OV-3 ovarian
IGROV1 ovarian = tested on: IGROV1 ovarian
OVCAR-3 ovarian = tested on: OVCAR-3 ovarian
HS 578T breast = tested on: HS 578T breast
NCI/ADR-RES ovarian = tested on: NCI/ADR-RES ovarian
OVCAR-5 ovarian = tested on: OVCAR-5 ovarian
OVCAR-4 ovarian = tested on: OVCAR-4 ovarian

## CN(C)c1ccnc(CNCCSC2(c3ccc(C(F)(F)F)cc3)c3ccccc3C=Cc3ccccc32)c1
SK-MEL-2 melanoma
  growth: -41.1% (active)
EKVX NSCLC
  growth: -23.9% (active)
UO-31 renal
  growth: 17.6%
TK-10 renal
  growth: 12.4%
ACHN renal
  growth: 13.2%
CAKI-1 renal
  growth: 6.81% (active)
A498 renal
  growth: 21.6%
CCRF-CEM leukemia
  growth: 0.384% (active)
MOLT-4 leukemia
  growth: 16.1%
SR leukemia
  growth: -53% (active)
RPMI-8226 leukemia
  growth: -48.9% (active)
OVCAR-8 ovarian
  growth: -77.2% (active)
SK-OV-3 ovarian
  growth: 8.64% (active)
IGROV1 ovarian
  growth: 9.31% (active)
OVCAR-3 ovarian
  growth: -40.5% (active)
HS 578T breast
  growth: -18% (active)
NCI/ADR-RES ovarian
  growth: -73.6% (active)

## CCC(C)(C)c1ccc(OCCCCN2CCN(c3ccncc3)CC2)cc1
SK-MEL-2 melanoma
  growth: 63.2%
EKVX NSCLC
  growth: 28%
UO-31 renal
  growth: 40.2%
TK-10 renal
  growth: 70.8%
ACHN renal
  growth: 68.9%
CAKI-1 renal
  growth: 43.5%
A498 renal
  growth: 88.9%
CCRF-CEM leukemia
  growth: 2.23% (active)
MOLT-4 leukemia
  growth: 1.66% (active)
SR leukemia
  growth: -24.2% (active)
RPMI-8226 leukemia
  growth: -31.3% (active)
OVCAR-8 ovarian
  growth: 67%
OVCAR-5 ovarian
  growth: 69.2%
SK-OV-3 ovarian
  growth: 32.3%
IGROV1 ovarian
  growth: 55.5%
OVCAR-3 ovarian
  growth: 51.1%
HS 578T breast
  growth: 20.2%
NCI/ADR-RES ovarian
  growth: 59.7%

## CCN(CC)c1ccnc(CNCCSC(c2ccccc2)(c2ccccc2)c2ccc(OC)cc2)c1
SK-MEL-2 melanoma
  growth: -35.8% (active)
EKVX NSCLC
  growth: -8.82% (active)
UO-31 renal
  growth: 8.36% (active)
TK-10 renal
  growth: 1.59% (active)
ACHN renal
  growth: 12.2%
CAKI-1 renal
  growth: 0.0931% (active)
A498 renal
  growth: -84.5% (active)
CCRF-CEM leukemia
  growth: -3.59% (active)
MOLT-4 leukemia
  growth: 12.9%
RPMI-8226 leukemia
  growth: -55.9% (active)
OVCAR-5 ovarian
  growth: -11.9% (active)
OVCAR-4 ovarian
  growth: 14.1%
SK-OV-3 ovarian
  growth: -8.81% (active)
IGROV1 ovarian
  growth: -2.91% (active)
OVCAR-3 ovarian
  growth: -43% (active)
HS 578T breast
  growth: -33.2% (active)
NCI/ADR-RES ovarian
  growth: -64.5% (active)
